The values below come from PubChem BioAssay AID2685 (National Center for Advancing Translational Sciences (NCATS), 2010).

Hit rate of the full screen: of about 320,000 compounds, about 2,100 (0.66%) were called active. About 53% were inconclusive and are not listed. Calls come from the whole dose curve; as a rule, active = well fitted inhibition curve with a large enough effect in the signal ratio, with a control signal flat (not every such curve was filed as active); inconclusive = small, poorly fitted or top-dose-only effect, or effect the other way, or a change in a side signal; inactive = flat fitted curve, though single readings scatter; the % refers to the signal ratio. The entries come from a sample that favours actives as a whole.
Potency is the fitted concentration of half-maximal effect.

The test is described as follows: qHTS Assay for Lipid Storage Modulators in Drosophila S3 Cells.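 For cell number change: cells counted by Cell Tracker Red CMTPX staining in the red channel.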 For lipid storage change, negative = inhibition: % is set by controls: 0 for no effect and ±100 for the full control effect. The settings on record: BODIPY lipid droplet fluorescence, 18-24 h, cells fed with added oleic acid; cell number change: measured here: cell count max response; series mostly up to 46.1 µM; lipid storage change, negative = inhibition: at the top concentration. Put shortly: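 Laser-scanning cytometry quantifies lipid droplet accumulation (500–530 nm total intensity; droplet/cell object ratio) in oleic acid-fed (400 uM added) Drosophila S3 cells treated with a concentration series. 20 uM Triacsin C defined 100% inhibition.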
For orientation: In qHTS, concentration-response curves come from the screen itself.
Regarding `CCN(CC)CCNC(=O)c1ccc(NC(=O)c2ccc3c(c2)CCC3)cc1`, the “lipid storage change, negative = inhibition” value was 9.17% (inactive) and the cell number change turned out to be 2.22%.
As to `Nc1ccc(C(=O)N/N=C/c2c[nH]c3ccccc23)cc1`, the “lipid storage change, negative = inhibition” value is 9.89% (inactive) and the cell number change is 14.6%.
Regarding `COc1ccccc1CN1CCSCC1`, the Potency is 23.1 µM (active) and the cell number change was -20%.
On to `CCOC(=O)COc1ccc(S(=O)(=O)NCc2ccncc2)cc1`, for which the “lipid storage change, negative = inhibition” value was -23.8% (inactive).
Still for that read-out and setting: for `CN(C)c1ccc(/C=N/NC(=O)c2ccccc2O)o1` the value was 1.62% (inactive).
Turning to `O=C(N/N=C/c1ccco1)c1cc(-c2cccc3ccccc23)n[nH]1`, the “lipid storage change, negative = inhibition” value was -1.16% (inactive) and the cell number change was found to be -16.1%.
The corresponding values for `S=c1[nH]nc(CN2CCCCC2)n1Cc1ccccc1` are 17.3% (inactive) and -2.92%.
For the compound `COc1ccc(C(=O)OCC(=O)Nc2cc(C)c(C)cc2[N+](=O)[O-])cc1`, the “lipid storage change, negative = inhibition” value is 19.5% (inactive) and the cell number change was -12.7%.
In the case of `COC(=O)CCC(=O)Nc1ccc(Br)cc1`, the “lipid storage change, negative = inhibition” value was -11.3% (inactive) and the cell number change turned out to be -3.41%.
The corresponding values for `Cn1c(SCC(=O)Nc2ccc3nc(SCC(=O)NC4CC4)sc3c2)nnc1-c1ccccc1` are -1.58% (inactive) and -15%.
The corresponding values for `CCc1ccc(CN(C(=O)c2oc3ccccc3c2C)C2CCS(=O)(=O)C2)cc1` (stereo not drawn) are -21.5% (inactive) and 23.1%.
For `CC(=O)Nc1ccc(NC(=O)CNC(=O)c2sc3ccccc3c2Cl)cc1`, the “lipid storage change, negative = inhibition” value was -4.95% (inactive) and the cell number change is 0.461%.
The corresponding values for `COc1ccccc1CCC(=O)N1CCC(n2nccc2NC(=O)CC(C)C)CC1` are -24.1% (inactive) and -2.79%.
The corresponding values for `CSc1ccc(S(=O)(=O)NC2CC2)cc1` are 15.4% (inactive) and 1.23%.
Take `CN1CCN(c2ccccc2NC(=O)c2ccc(-c3ccccc3[N+](=O)[O-])o2)CC1`: the Potency is 6.51 µM (active) and the cell number change is -10.4%.
With `CCOc1ccccc1C(=O)Nc1ccc(S(=O)(=O)Nc2nccc(C)n2)cc1`, the “lipid storage change, negative = inhibition” value was 0.0239% (inactive) and the cell number change was -4.06%.
Consider `FC(F)(F)c1cc(C(F)(F)F)c2ccc(N3CCN(c4ncccn4)CC3)nc2n1`, for which the “lipid storage change, negative = inhibition” value was 15.1% (inactive) and the cell number change amounted to 9.76%.
As to `COc1ccc(C(=O)N2CCN(c3ccccc3)CC2)cc1S(=O)(=O)N1CCOCC1`, the Potency was 3.26 µM (active) and the cell number change was 0.901%.
As to `CCc1ccc(-c2cc(C)no2)cc1S(=O)(=O)NCCc1ccccc1`, the compound was classed as inactive and the cell number change was 13.1%.
For `Cc1cc(-n2cnnn2)cc(C)c1S(=O)(=O)N(C)c1ccccc1`, the Potency was 10.3 µM (active) and the cell number change was 1.61%.
Consider `Cc1ccc(/C=C(\C#N)C(=O)NCc2ccco2)o1`, for which the “lipid storage change, negative = inhibition” value was 4.22% (inactive).
As to `Cc1cccc(NC(=O)CSc2nnnn2C)n1`, the “lipid storage change, negative = inhibition” value was -8.83% (inactive) and the cell number change was -5.08%.
The corresponding values for `O=C(Nc1ccc(N2CCOCC2)cc1)C1CCCN(S(=O)(=O)c2cccc(C(F)(F)F)c2)C1` (stereo not drawn) are 9.49% (inactive) and 2.4%.
As for `CCS(=O)(=O)N1CCC(C(=O)NCc2ccc(OC)cc2OC)CC1`, the “lipid storage change, negative = inhibition” value is -1.87% (inactive) and the cell number change was 16%.
Take `COc1ccc2c3n(nc2c1)CCN=C3c1ccc(Cl)cc1`: the “lipid storage change, negative = inhibition” value was 18.2% (inactive) and the cell number change is 28.7%.
For the compound `Fc1ccc(CN2CCN(C(c3ccccc3)c3ccccc3)CC2)cc1`, the Potency was 16.4 µM (active) and the cell number change is -21.3%.
Take `COC(C#CCCN(C)C)(c1ccccc1)c1ccccc1`: the “lipid storage change, negative = inhibition” value was 14.8% (inactive) and the cell number change amounted to -1.59%.
As to `O=C(OCC(=O)N1CCCC1=O)c1nc(Cl)c(Cl)c(Cl)c1Cl`, the Potency was 7.08 µM (active) and the cell number change turned out to be -29%.
As for `O=C(O)CCC(=O)OCC1CCCO1` (stereo not drawn), the Potency is 23.1 µM (active) and the cell number change was -20.4%.
As for `N#Cc1nc(Cc2ccccc2)oc1N1CCCC1`, the compound was called inactive and the cell number change was -9.44%.
Regarding `CC(C)n1nc(C(=O)Nc2cccc(S(=O)(=O)NCc3ccco3)c2)c2ccccc2c1=O`, the call was inactive and the cell number change stood at -6.04%.
For `CN(Cc1ccccc1)S(=O)(=O)c1ccc(OCC(=O)Nc2cccc([N+](=O)[O-])c2)cc1`, the “lipid storage change, negative = inhibition” value is 5.75% (inactive) and the cell number change was 18.8%.
The corresponding values for `COc1ccc(OC)c(C2=NOC(C(=O)NCc3cccs3)C2)c1` (stereo not drawn) are -0.872% (inactive) and 19.5%.
`CCCNc1c(NS(=O)(=O)c2ccc(C)c(C)c2)c(=O)oc2ccccc12`: the Potency is 0.291 µM (active) and the cell number change is -4.13%.
Regarding `Cc1ccccc1NC(=S)NC(C)CCc1ccccc1` (stereo not drawn), the “lipid storage change, negative = inhibition” value is -12% (inactive) and the cell number change turned out to be -4.86%.
The corresponding values for `CN(C)S(=O)(=O)c1ccc(N2CCCC2)c(C(=O)Nc2ccccc2OC(F)F)c1` are 9.18% (inactive) and 29.4%.
Consider `Cc1cc(F)ccc1S(=O)(=O)N1CCCOC1CNC(=O)C(=O)NC1CCCC1` (stereo not drawn), for which the “lipid storage change, negative = inhibition” value was -1.42% (inactive) and the cell number change is 13.2%.
As for `Cc1ccc(NS(=O)(=O)N(C)C)cc1`, the compound was classed as inactive.
Turning to `CN1CCS/C1=C/C=C1\SC(=S)N(CC(=O)O)C1=O`, the “lipid storage change, negative = inhibition” value is 13.2% (inactive) and the cell number change is -4.93%.
The corresponding values for `Cc1ccc(NC(=O)C2(c3ccccc3)CCOCC2)cc1` are -0.379% (inactive) and 16.3%.
For `CCN(CC)S(=O)(=O)c1cccc(C(=O)NC2=NCCS2)c1` the same measures were -13.9% (inactive) and -2.91%.
As to `CCOC(=O)N1CCN(C(=O)CSc2ccccc2)CC1`, the result was inactive.
Turning to `c1ccc(CSc2nnc(-c3ccco3)o2)cc1`, the compound was classed as inactive and the cell number change was 29.7%.
For `COc1ccc(NC(=O)C2CCCN(S(=O)(=O)c3ccc4c(c3)oc(=O)n4C)C2)c(OC)c1` (stereo not drawn), the “lipid storage change, negative = inhibition” value is 11.1% (inactive) and the cell number change was 13.3%.
Regarding `COc1cc(NC(=O)c2ccco2)c(C(=O)O)cc1OC`, the outcome was inactive and the cell number change is 5.35%.
Consider `C=C(C)Cn1c(CN(C)Cc2ccccc2)nc2c1c(=O)n(C)c(=O)n2C`, for which the Potency was 0.92 µM (active) and the cell number change worked out at -21.1%.
For `COc1ccc(CCC(=O)OCC(=O)Nc2sccc2C(N)=O)cc1` the same measures were 6.51 µM (active) and -27.9%.
`O=C(NNC(=O)[C@H]1CC=CC[C@H]1C(=O)O)c1ccc(Cl)cc1Cl`: the compound was called inactive and the cell number change stood at 10.3%.
Regarding `Cc1nn(C)cc1-c1csc(N)n1`, the “lipid storage change, negative = inhibition” value is -5.77% (inactive) and the cell number change is 19%.
